In PubChem BioAssay (NCI):
About 79,000 compounds went through this panel and 15% of them were active in at least one assay; those are over-represented in the sample as a whole. A number with no mark means an inactive call. Active and inactive are the calls of the source. No stated cut-off is given here; in the data, active means growth inhibition above about 70%; inactive means the rest.

Assays:
[1] = NCI Yeast Anticancer Drug Screen. Data for the rad50 strain (AID 155);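 further: 0% = growth of vehicle-only cultures of the same strain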; settings: S. cerevisiae rad50 strain growth inhibition, active compounds read high
How it was run: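 DNA repair mutant yeast, compound exposure, growth read-out; inhibition is taken relative to vehicle.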

[2] = NCI Yeast Anticancer Drug Screen. Data for the mec2-1 strain (AID 157); settings: S. cerevisiae mec2-1 strain, active compounds read high
How it was run: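 Growth inhibition is read against vehicle-treated controls after compound exposure of the mec2-1 yeast strain, which is defective in DNA damage repair or cell cycle control.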

[3] = NCI Yeast Anticancer Drug Screen. Data for the sgs1 mgt1 strain (AID 161);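 further: 0% = growth of cultures given vehicle only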; settings: S. cerevisiae sgs1 mgt1 strain, active compounds read high
How it was run: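 This yeast growth screen uses a strain with defined DNA-repair lesions; compound-treated growth is compared with vehicle-treated growth.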

[4] = NCI Yeast Anticancer Drug Screen. Data for the cln2 rad14 strain (AID 165);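 further: 0% = growth equal to vehicle treated cultures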; settings: S. cerevisiae cln2 rad14 strain, active compounds read high
How it was run: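 Growth inhibition, relative to vehicle-treated controls, is the read-out. The test organism is a yeast strain with defined genetic alterations, cln2 rad14.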

[5] = NCI Yeast Anticancer Drug Screen. Data for the bub3 strain (AID 167); settings: S. cerevisiae bub3 mutant strain, active compounds read high
How it was run: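 In this screen, a yeast mutant lacking normal mitotic checkpoint function is challenged with compound. Relative growth versus vehicle gives the inhibition value.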

[6] = NCI Yeast Anticancer Drug Screen. Data for the mlh1 rad18 strain (AID 175); settings: S. cerevisiae mlh1 rad18 strain growth inhibition, active compounds read high
How it was run: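 Cells of a genetically altered yeast strain, deficient in DNA damage repair, were treated with compound. Their growth was then compared with that of vehicle-treated cultures to give inhibition.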

[7] = at 5.0 µM (retest, dose inferred, filed as 0.5)
[8] = at 50.0 µM (retest, dose inferred, filed as 5.0)

SMILES	growth inhibition [1, 7] [%]	growth inhibition [1, 8]	growth inhibition ([1]; at 50.0 µM)	growth inhibition [2, 7] [%]	growth inhibition [2, 8]	growth inhibition ([2]; at 50.0 µM)	growth inhibition [3, 7] [%]	growth inhibition [3, 8]	growth inhibition ([3]; at 50.0 µM)	growth inhibition [4, 7] [%]	growth inhibition [4, 8]	growth inhibition ([4]; at 50.0 µM)	growth inhibition [5, 7]	growth inhibition [5, 8]	growth inhibition ([5]; at 50.0 µM)	growth inhibition [6, 7]	growth inhibition [6, 8]	growth inhibition ([6]; at 50.0 µM)
Cc1c(C)c(C[P+](CCP(c2ccccc2)c2ccccc2)(c2ccccc2)c2ccccc2)c(C)c(C)c1C[P+](CCP(c1ccccc1)c1ccccc1)(c1ccccc1)c1ccccc1	18	36%	29.8%	11	13%	16.5%	7	41%	59.5%	-14	2%	-1.3%	14%	21%	-5.8%	13%	33%	35.2%
CCOC(=O)C1=C(C)NC(C)=C(C(=O)OCC)C1c1ccnc2ccccc12	10	94% (active)	63.8%	7	97% (active)	54.4%	-26	96% (active)	55%	-8	93% (active)	63.8%	10%	93% (active)	98% (active)	10%	96% (active)	55.9%
COCCNC(=O)C1C(=O)N(CCOC)C(=O)/C1=N/N (configuration not stated)	1	-1%	-33.3%	1	5%	0.6%	8	-1%	13.6%	-2	6%	35%	0%	20%	-0.25%	-3%	-2%	5.5%
O=C(CCCCOCCCCC(=O)OCC1CCCO1)OCC1CCCO1 (configuration not stated)	-1	-2%	9.1%	0	2%	16.9%	-91	4%	45%	2	-9%	10.3%	-4%	-3%	13.5%	-1%	-12%	18.1%
CCCCOC(c1ccccc1)N1CCCCC1 (configuration not stated)	0	6%	28.8%	0	11%	-10.7%	-3	6%	35.8%	-3	-12%	-13.6%	-4%	-4%	4.15%	-4%	-3%	7.35%
CC(C=O)=C(c1ccccc1)c1ccccc1	-147	-157%	23.8%	-50	-56%	24.6%	-57	-64%	49.2%	-54	-56%	23.8%	-62%	-74%	0.3%	-115%	-111%	28.4%
Cc1ccc(C(=O)C(CN(C)C)CN(C)C)cc1	16	41%	83.7% (active)	12	63%	92.3% (active)	20	76% (active)	88.5% (active)	17	39%	73.2% (active)	16%	65%	88.7% (active)	14%	72% (active)	88% (active)
N=C(N)SCc1cc(Cl)cc(Cl)c1O	8	20%	55.2%	4	-6%	-1.85%	1	1%	16%	-18	-72%	-2%	-14%	-19%	-9.35%	-5%	42%	80.2% (active)
CCCCC(CC)(COC(C)=O)COC(C)=O	-3	0%	7%	1	2%	12.7%	3	-1%	2.6%	2	5%	42.5%	4%	4%	-2%	1%	-1%	-16.7%
C=C(CN(C)C)C(=O)c1ccc(C)cc1C	34	99% (active)	99.4% (active)	18	99% (active)	99.5% (active)	64	99% (active)	99.4% (active)	24	99% (active)	99.3% (active)	77% (active)	99% (active)	56%	74% (active)	99% (active)	99.2% (active)
C=Cc1cc(O)cc2c1-c1ccc(O)c(C)c1CC2	10	99% (active)	99.7% (active)	-22	100% (active)	99.8% (active)	-1	99% (active)	99.8% (active)	-3	99% (active)	99.6% (active)	10%	99% (active)	99.5% (active)	-5%	99% (active)	99.7% (active)
O=C1CC(c2ccccc2Cl)C(c2ccccc2Cl)C1 (configuration not stated)	-2	97% (active)	97.5% (active)	-6	98% (active)	96% (active)	-7	96% (active)	96.7% (active)	-2	97% (active)	95.5% (active)	0%	97% (active)	97.2% (active)	-2%	96% (active)	97.2% (active)
CC(C)(Cl)C(Cl)CC/C(CBr)=C(\Cl)CBr (configuration not stated)	10	99% (active)	73.5% (active)	17	99% (active)	92.3% (active)	-11	98% (active)	92% (active)	21	95% (active)	90.2% (active)	4%	94% (active)	92% (active)	11%	99% (active)	4.4%
CCN(CC)CCC(=O)c1ccc2c3c(n(C)c2c1)CCCC3	0	9%	95.8% (active)	0	9%	25.2%	-4	26%	83.8% (active)	-5	22%	5.85%	-5%	42%	96.3% (active)	3%	21%	78.7% (active)
Cc1ccc(C(=O)CCCN2CCOCC2)c(C)c1	13	46%	77.5% (active)	5	30%	38.8%	27	57%	58.8%	29	63%	50.5%	30%	69%	73.8% (active)	5%	43%	72.8% (active)
O=C1/C(=C\c2ccc(Cl)cc2)SC2SC=C(c3ccc([N+](=O)[O-])cc3)N12 (configuration not stated)	0	86% (active)	98.3% (active)	2	94% (active)	98.9% (active)	-4	92% (active)	99.2% (active)	-20	86% (active)	98% (active)	-7%	86% (active)	86.8% (active)	5%	92% (active)	98.6% (active)
O=C1c2c(F)c(F)c(F)c(F)c2SC2=NCCN12	2	99% (active)	78.4% (active)	-4	98% (active)	80.4% (active)	-10	97% (active)	76.5% (active)	-23	98% (active)	76.8% (active)	-31%	99% (active)	83.2% (active)	11%	98% (active)	78.7% (active)
Cc1[nH]c2ccccc2c1C(C)CC(O)c1ccccc1 (configuration not stated)	5	68%	95% (active)	-4	73% (active)	85.5% (active)	2	62%	90.2% (active)	11	29%	95.8% (active)	3%	67%	88.7% (active)	8%	88% (active)	95.2% (active)
CCCCCC(/C=N/NC(N)=S)C(O)(C(F)(F)F)C(F)(F)F (configuration not stated)	-21	51%	77.6% (active)	-17	47%	62.4%	-7	28%	73% (active)	-11	77% (active)	61%	-11%	77% (active)	35%	-27%	78% (active)	67.9%
